Assay results as given in the supplement of paper PMC7156485.
± gives the standard deviation of the averaged measurements.

Columns and labels:
Settings in all cases: concentration: 10 µM; 24 h
HCC1569 [1] = assay: cell number relative to DMSO (% of DMSO); higher = more cells (less growth inhibition / toxicity)
Method in brief: (§1)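 In 384-well plates holding 800 HCC1569 or TDF cells per well in RPMI with 10% FBS, compounds were tested at 10 µM for 24 h at 37 °C in triplicate. Fixation used 3.7% formaldehyde. Staining used a rabbit anti-H1.0 antibody with an AlexaFluor 647 secondary, plus DAPI. Each value, H1.0 nuclear intensity or cell number, is a median of replicates shown as percent of the plate control, and HCC1569 values were smoothed for positional effects.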

TDF [2] = assay: as above
Method in brief: as §1

TDF [3] = assay: H1.0 immunofluorescence intensity relative to DMSO (% of DMSO); higher = stronger H1.0 induction, active = 120 or more
Method in brief: as §1

HCC1569 [4] = assay: H1.0 immunofluorescence intensity relative to DMSO (% of DMSO); higher = stronger H1.0 induction, active = 140 or more
Method in brief: as §1
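For H1.0 immunofluorescence intensity relative to DMSO in this document: TDF is a line of transformed human dermal fibroblasts of mesenchymal origin.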
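For cell number relative to DMSO in this document: TDF denotes transformed human dermal fibroblasts of mesenchymal origin.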

CN1CCc2ccccc2Cc2[nH]c3ccccc3c2CC1
cell number (HCC1569 [1]): 104
cell number (TDF [2]): 108
H1.0 immunofluorescence intensity (TDF [3]): 92.4 (inactive)
H1.0 immunofluorescence intensity (HCC1569 [4]): 100 (inactive)

C=CCCCCCCCCC(=O)O [10-Undecenoic acid]
cell number (HCC1569 [1]): 102
cell number (TDF [2]): 103
H1.0 immunofluorescence intensity (TDF [3]): 104 (inactive)
H1.0 immunofluorescence intensity (HCC1569 [4]): 105 (inactive)

CCOC(=O)C1=C(C)NC(C)=C(C(=O)OCC)C1 [Diludin]
cell number (HCC1569 [1]): 97.2
cell number (TDF [2]): 103
H1.0 immunofluorescence intensity (TDF [3]): 93.7 (inactive)
H1.0 immunofluorescence intensity (HCC1569 [4]): 97.2 (inactive)

CCCCCC(CC(=O)NO)C(=O)NC(C(=O)N1CCCC1CO)C(C)C (centres undefined) [Actinonin]
cell number (HCC1569 [1]): 101
cell number (TDF [2]): 89
H1.0 immunofluorescence intensity (TDF [3]): 108 (inactive)
H1.0 immunofluorescence intensity (HCC1569 [4]): 111 (inactive)

CCC12CCCN3CCc4c(n(c5ccccc45)C(=O)C1)C32 (single isomer, unassigned; (-)) [(-)-Eburnamonine]
cell number (HCC1569 [1]): 83.7
cell number (TDF [2]): 58.5
H1.0 immunofluorescence intensity (TDF [3]): 118 (inactive)
H1.0 immunofluorescence intensity (HCC1569 [4]): 113 (inactive)

O=C(COc1ccc(C(=O)c2ccccc2)cc1)NC1CCN(Cc2ccccc2)CC1 [2-(4-benzoylphenoxy)-N-(1-benzyl-4-piperidinyl)acetamide]
cell number (HCC1569 [1]): 81.9
cell number (TDF [2]): 78.3
H1.0 immunofluorescence intensity (TDF [3]): 118 (inactive)
H1.0 immunofluorescence intensity (HCC1569 [4]): 158 (active)

COC(=O)C(c1ccccc1Cl)N1CCc2sccc2C1 (centres undefined) [Clopidogrel]
cell number (HCC1569 [1]): 99.8
cell number (TDF [2]): 79.7
H1.0 immunofluorescence intensity (TDF [3]): 97.3 (inactive)
H1.0 immunofluorescence intensity (HCC1569 [4]): 107 (inactive)

CS(=O)(=O)Nc1ccc([N+](=O)[O-])cc1Oc1ccccc1 [Nimesulide]
cell number (HCC1569 [1]): 104 ± 4.5
cell number (TDF [2]): 107 ± 2.2
H1.0 immunofluorescence intensity (TDF [3]): 94.4 (inactive)
H1.0 immunofluorescence intensity (HCC1569 [4]): 96.5 (inactive)

COc1ccc(Br)cc1S(=O)(=O)NC(=O)/C=C/c1ccccc1Cc1ccc2ccccc2c1
cell number (HCC1569 [1]): 98.1
cell number (TDF [2]): 103
H1.0 immunofluorescence intensity (TDF [3]): 90.2 (inactive)
H1.0 immunofluorescence intensity (HCC1569 [4]): 103 (inactive)

O.O=c1c(O)c(-c2ccc(O)cc2O)oc2cc(O)cc(O)c12
cell number (HCC1569 [1]): 104
cell number (TDF [2]): 94.5
H1.0 immunofluorescence intensity (TDF [3]): 100 (inactive)
H1.0 immunofluorescence intensity (HCC1569 [4]): 98.8 (inactive)

CCNC(=O)C1OC(n2cnc3c(N)nc(NCCc4ccc(CCC(=O)O)cc4)nc32)C(O)C1O.Cl (centres undefined)
cell number (HCC1569 [1]): 118
cell number (TDF [2]): 96
H1.0 immunofluorescence intensity (TDF [3]): 103 (inactive)
H1.0 immunofluorescence intensity (HCC1569 [4]): 102 (inactive)

CC(=O)C1CCC2C3CCC4=CC(=O)CCC4(C)C3CCC12C (centres undefined) [Progesterone]
cell number (HCC1569 [1]): 101.3 ± 0.57
cell number (TDF [2]): 99.1 ± 7.3
H1.0 immunofluorescence intensity (TDF [3]): 95.9 (inactive)
H1.0 immunofluorescence intensity (HCC1569 [4]): 102 (inactive)

COc1ccc(S(=O)(=O)Nc2nc(-c3cccc([N+](=O)[O-])c3)cs2)cc1OC
cell number (HCC1569 [1]): 102
cell number (TDF [2]): 92.4
H1.0 immunofluorescence intensity (TDF [3]): 102 (inactive)
H1.0 immunofluorescence intensity (HCC1569 [4]): 97.7 (inactive)

CC(C)CCN1c2nc(Nc3cc(F)c(O)c(F)c3)ncc2N(C)C(=O)C1C (centres undefined)
cell number (HCC1569 [1]): 65
cell number (TDF [2]): 29.6
H1.0 immunofluorescence intensity (TDF [3]): 131 (active)
H1.0 immunofluorescence intensity (HCC1569 [4]): 148 (active)

COC(=O)N=NC=C1C=[N+]([O-])c2ccccc2N1O [Carbadox]
cell number (HCC1569 [1]): 104
cell number (TDF [2]): 101
H1.0 immunofluorescence intensity (TDF [3]): 95.8 (inactive)
H1.0 immunofluorescence intensity (HCC1569 [4]): 92.8 (inactive)

O=c1nc[nH]c2c1ncn2C1CCC(CO)O1 (centres undefined) [Didanosine]
cell number (HCC1569 [1]): 101
cell number (TDF [2]): 98.9
H1.0 immunofluorescence intensity (TDF [3]): 95.7 (inactive)
H1.0 immunofluorescence intensity (HCC1569 [4]): 109 (inactive)

OC(Cn1cncn1)(Cn1cncn1)c1ccc(F)cc1F [Fluconazole]
cell number (HCC1569 [1]): 102
cell number (TDF [2]): 100
H1.0 immunofluorescence intensity (TDF [3]): 93.8 (inactive)
H1.0 immunofluorescence intensity (HCC1569 [4]): 106 (inactive)

O=C(C=Cc1ccc(O)cc1)c1ccc(O)cc1O [Isoliquiritigenin]
cell number (HCC1569 [1]): 96.3
cell number (TDF [2]): 99.6
H1.0 immunofluorescence intensity (TDF [3]): 89.2 (inactive)
H1.0 immunofluorescence intensity (HCC1569 [4]): 100 (inactive)

O=C(Nc1cc(C(F)(F)F)cc(C(F)(F)F)c1)c1cc(Cl)ccc1O
cell number (HCC1569 [1]): 57
cell number (TDF [2]): 52.7
H1.0 immunofluorescence intensity (TDF [3]): 115 (inactive)
H1.0 immunofluorescence intensity (HCC1569 [4]): 122 (inactive)

CN(CC=CC#CC(C)(C)C)Cc1cccc2ccccc12 [Terbinafine]
cell number (HCC1569 [1]): 104
cell number (TDF [2]): 110
H1.0 immunofluorescence intensity (TDF [3]): 99.6 (inactive)
H1.0 immunofluorescence intensity (HCC1569 [4]): 104 (inactive)

CC1=C(C(=O)Nc2cc3cn[nH]c3cc2F)C(c2ccc(C(F)(F)F)cc2)CC(=O)N1 (centres undefined)
cell number (HCC1569 [1]): 113
cell number (TDF [2]): 98.5
H1.0 immunofluorescence intensity (TDF [3]): 87.8 (inactive)
H1.0 immunofluorescence intensity (HCC1569 [4]): 107 (inactive)

CN(C)CCCCSC(=N)N.Cl.Cl
cell number (HCC1569 [1]): 99.3
cell number (TDF [2]): 106
H1.0 immunofluorescence intensity (TDF [3]): 93.8 (inactive)
H1.0 immunofluorescence intensity (HCC1569 [4]): 102 (inactive)

CN1C(CC(=O)c2ccccc2)CCCC1CC(O)c1ccccc1.Cl (centres undefined)
cell number (HCC1569 [1]): 102
cell number (TDF [2]): 90.9
H1.0 immunofluorescence intensity (TDF [3]): 102 (inactive)
H1.0 immunofluorescence intensity (HCC1569 [4]): 99.2 (inactive)

N=C1Sc2ccccc2C2=NCCCN12
cell number (HCC1569 [1]): 100
cell number (TDF [2]): 99.9
H1.0 immunofluorescence intensity (TDF [3]): 91.9 (inactive)
H1.0 immunofluorescence intensity (HCC1569 [4]): 112 (inactive)

CC1(C)CC(NC(=O)C(=O)Nc2ccc(Cl)cc2)CC(C)(C)N1
cell number (HCC1569 [1]): 104
cell number (TDF [2]): 107
H1.0 immunofluorescence intensity (TDF [3]): 91 (inactive)
H1.0 immunofluorescence intensity (HCC1569 [4]): 99.1 (inactive)

CCCCCC(O)C=CC1=C(CC=CCCCC(=O)O)C(=O)CC1 (centres undefined) [Prostaglandin B2]
cell number (HCC1569 [1]): 109
cell number (TDF [2]): 109
H1.0 immunofluorescence intensity (TDF [3]): 92 (inactive)
H1.0 immunofluorescence intensity (HCC1569 [4]): 97.4 (inactive)
